Screen size: about 48,000 compounds; about 13,000 (27%) showed an effect of 50% or more. The list shows a part of the results.
What follows are compounds tested on Wolbachia pipientis (assay: Anti-Wolbachia Cell-Based Screen). Conditions: 5 µM.
Assay type: functional
Set-up: scale not given: in the data most compounds retested in dose-response had high values

Row | Compound | Percent Effect [%]
1 | Cc1n[nH]c(C)c1-c1cc(-c2cccc(O)c2)nc(N)c1C#N | 88.86
2 | CC1CCCCN1CCNC(=O)NCc1ccc(C#N)cc1F (stereo not drawn) | 4.831
3 | O=C(NC1CCCC1)N1CCCC(c2nccn2Cc2ccncc2)C1 (stereo not drawn) | -3.815
4 | CCN(Cc1c(C)nn(C)c1C)C(=O)C1COc2ccccc2C1 (stereo not drawn) | -5.134
5 | CC(NC(=O)CCCn1cnc2ccccc2c1=O)c1ncn[nH]1 (stereo not drawn) | 135.6
6 | CCC(=O)NCc1ccccc1Cn1ccnc1 | 2.122
7 | O=C(O)CNC(=O)Cc1csc(-c2ccccc2F)n1 | 127.8
8 | COCc1cccc(CNC(=O)CN2CCCC2c2noc(C)n2)c1 (stereo not drawn) | -0.5396
9 | COCCCC1CCCCN1Cc1cn2cc(C)ccc2n1 (stereo not drawn) | 95.19
10 | O=C(CCN1C(=O)CCC1=O)Nc1ccc(Cl)cc1 | 9.29
11 | COc1cccc(-n2cc(-c3ccnc(NC(CO)C(C)C)n3)cn2)c1 (stereo not drawn) | 8.395
12 | CCn1nc(C)c(CNC(=O)C2COc3ccccc3C2)c1C (stereo not drawn) | -10.56
13 | COc1cccc(CN(C)C(C)c2nccs2)c1OCCn1ccnc1 (stereo not drawn) | -3.505
14 | CC(Sc1nnnn1C1CCOCC1)C(F)(F)F (stereo not drawn) | 4.015
15 | O=C(c1cnccn1)N1CC(S(=O)(=O)c2ccc(Cl)cc2)C1 | 115.9
16 | CCN1CCN(C(=O)c2ccn(C)c(=O)c2)CC1 | 15.1
17 | Cn1nnc(NCc2ccc(OCc3ccc(Cl)cc3)cc2)n1 | 101.9
18 | Cc1noc(C)c1C(=O)N1CCC2(CC(N(C)c3ccncn3)C2)C1 (stereo not drawn) | 121.5
19 | CC(C)c1nc(CN(C)Cc2cnc(N3CCOCC3)nc2)no1 | -9.471
20 | COC(=O)C(c1cc(F)ccc1F)N(C)C(=O)c1ccccn1 (stereo not drawn) | 114.5
21 | CCOCCn1nc(C)cc1C(=O)N1CC[C@](O)(CC)[C@H](O)C1 | -19.56
22 | Cc1nn(C)c(N(C)C)c1CNCc1cccnc1-n1cncn1.Cl | 6.556

Row | Compound | Percent Effect [%]
23 | Cc1nc(NCc2noc(C3CCCO3)n2)c2sccc2n1 (stereo not drawn) | 146.8
24 | Cl.O=C(NC[C@@]1(COc2cnccn2)C[C@@H](O)[C@@H](O)C1)C1CCCC1 | -8.405
25 | COC(C)(C)c1noc(C2(C#N)CCCC2)n1 | -17.37
26 | CCOc1ncccc1NC(=O)N1CCCC1c1cc(C)no1 (stereo not drawn) | 4.545
27 | Cc1cccc(COC[C@@H]2CC[C@H]3[C@H](CCN3C(=O)CC3CC3)O2)n1.O=C(O)C(F)(F)F | -1.291
28 | COc1ccccc1CN1C(=O)O[C@@H]2CN(Cc3cccc(C)n3)C[C@@H]21 | 8.298
29 | O=C(c1ccn(-c2cccc(Cl)c2)n1)N1CCN(C2CC2)CC1 | 7.351
30 | COc1ccc(-n2ccc(CNCc3cccc(OC)c3)n2)cc1 | -0.2636
31 | O=C(c1nc2sccn2c1-c1ncc[nH]1)N1CCCCC1 | 87.63
32 | c1ccc2c(Cc3nnc([C@H]4CCNC4)o3)c[nH]c2c1 | -7.413
33 | c1ccc(-n2nnnc2CN2CCCC(Cn3cncn3)C2)cc1 (stereo not drawn) | 0.4093
34 | Cc1nn(C)c(Cl)c1C1CCCN1C(=O)c1ccc(C(N)=O)cn1 (stereo not drawn) | 118.3
35 | Cc1ccc(CCNC(=O)NCCCC(N)=O)c(C)c1 | -5.264
36 | Cn1cccc1C(=O)N1C[C@H]2CN(CCN3CCCC3)C(=O)[C@H]2C1 | -3.388
37 | CCOC(C)c1noc(CN2CCN(c3ccncc3)CC2)n1 (stereo not drawn) | -6.635
38 | Cc1cnn(CCNCc2nnc(-c3ccc(F)cc3)o2)c1 | 123.4
39 | NC(=O)C1CCN(C(=O)c2cccn2Cc2cccs2)C1 (stereo not drawn) | 92.97
40 | COc1ccc(-c2nonc2N)cc1 | 116.2
41 | Cc1cc(C)n(C2CCN(Cc3c(-c4cc(C)on4)nn(C)c3Cl)C2)n1 (stereo not drawn) | 0.03188
42 | O=C(O)C(F)(F)F.O=C(O)C(F)(F)F.c1csc(CN2C[C@@H]3OCCN(CC4CCCO4)[C@@H]3C2)c1 (stereo partly drawn) | -7.067
43 | Cc1c(C(=O)N2CCSCC2)sc2nc(C(F)(F)F)ccc12 | -6
44 | c1ccc(C2CCN(c3cncc(-n4cccn4)n3)CC2)cc1 | -3.284

Row | Compound | Percent Effect [%]
45 | CS(=O)(=O)NC1CCN(C(=O)NCc2cc[nH]n2)CC1 | 108.2
46 | COc1ccc(N(C)C(=O)C2CN(C)CCO2)cc1Cl (stereo not drawn) | 4.765
47 | N[C@@H]1c2ccccc2C2(CCN(C(=O)c3ccccc3O)CC2)[C@H]1O | 0.509
48 | Cc1nc2ncc3c(=O)n(C)ccc3n2n1 | 126.9
49 | CCn1cnnc1C1CCN(C(=O)c2ccccc2OC)CC1 | -6.439
50 | CC(C)n1ccnc1C1CCCN(c2ncccc2C(N)=O)C1 (stereo not drawn) | 2.955
51 | Cc1cnn(CCNCc2nccn2CC(F)(F)F)c1 | -5.156
52 | Cc1noc(C)c1CN(Cc1cccs1)C1CCS(=O)(=O)C1 (stereo not drawn) | 104.9
53 | Cc1ncsc1CCC(=O)NCc1cc2n(n1)CCNC2 | -3.955
54 | O=C(CCNc1ncccn1)NCCOc1ccc2c(c1)CCC2 | 1.956
55 | COCCN1CCC2(CCCN(C(=O)c3cnoc3C)C2)C1=O (stereo not drawn) | 5.935
56 | Cc1nccn1C1(C(=O)O)CCN(Cc2ccc3c(c2)OCCO3)CC1 | -9.809
57 | CC(O)C1CCN(c2cc(Cl)ccc2C#N)CC1 (stereo not drawn) | -3.342
58 | CC(=O)c1c(O)ccnc1C(F)(F)F | -30.29
59 | COc1ccnc(CNc2nc(C)nc3ccsc23)c1 | -33.44
60 | O=S1(=O)CCC(N2CCN(c3cc(C(F)(F)F)ccn3)CC2)C1 (stereo not drawn) | 0.5225
61 | Cc1nc(-c2ccccc2C)n(CC(=O)NC(C)C)n1 | -16.1
62 | O=C1CC(c2ccccc2)c2c(n3ccsc3nc2=O)N1 (stereo not drawn) | 12.02
63 | Cc1ccccc1C(=O)N1C[C@@H]2CCN(c3cccnc3)C[C@@H]2C1.O=C(O)C(F)(F)F | 9.875
64 | CS(=O)(=O)N[C@@H]1CN(Cc2ccc3ncccc3c2)C[C@H]1O | 100.1
65 | CN(C)S(=O)(=O)N1CCC2(COCc3cnc(-c4ccccc4)nc32)C1 (stereo not drawn) | 7.187
66 | CCC(CNC(=O)COC)Oc1cccc(F)c1 (stereo not drawn) | -17.35

Row | Compound | Percent Effect [%]
67 | O=C1CC(c2cccs2)c2snc(C(=O)O)c2N1 (stereo not drawn) | 12.4
68 | COc1ccc(S(=O)(=O)NC(=O)C(C)OC)c(OC)c1 (stereo not drawn) | 36.91
69 | CC(C)c1cc(C(=O)N2CCCC(c3cc(=O)nc4n3CCC4)C2)no1 (stereo not drawn) | 118.8
70 | COc1ccccc1CC(=O)N1CCC(NCc2c[nH]nc2C)CC1 | 3.473
71 | CC(C)COC(=O)N1CCCN(Cc2nnc(C(C)(C)C)o2)CC1 | -7.056
72 | Cc1cccc(CN2C(=O)CC[C@@H]3[C@H]2CCN3Cc2cccnc2)n1.O=C(O)C(F)(F)F.O=C(O)C(F)(F)F.O=C(O)C(F)(F)F | -1.034
73 | O=C(CN1CCC(c2cccc(F)c2)C1)NCC(F)(F)F (stereo not drawn) | -23.91
74 | O=C(c1ccc(O)c(Cl)c1)N1CCC(c2n[nH]c(C3CC3)n2)CC1 | 7.915
75 | CCCc1nn(C2CCCN(C(C)C)C2=O)c(=O)o1 (stereo not drawn) | -1.45
76 | COc1ncccc1C(=O)N1CC(c2nc(-c3ccccn3)no2)C1 | -3.614
77 | c1cc(-c2ccc(CN3CCC4(CCNCC4)CC3)s2)[nH]n1 | 13.89
78 | COc1cc(Cl)c(C)cc1-n1nnc(C(=O)O)c1C | 4.448
79 | CN(CC1(O)CCCC1)C(=O)c1cccc(Nc2cnccn2)c1 | 136.4
80 | O=C(O)c1c[nH]c2cc(NS(=O)(=O)c3cccc(Cl)c3F)ccc12 | -1.912
81 | Cc1ccsc1CCNC(=O)CCC(=O)NC1CCCC1 | -4.731
82 | CC(C)n1cnnc1CN1CCC2(CCCN(C3CCCCC3)C2=O)C1 (stereo not drawn) | 113.2
83 | CCOCCn1nc(C)cc1C(=O)N1CC[C@@](O)(COC)C(C)(C)C1 | 0.9121
84 | O=C(Cc1ccc2c(c1)OCO2)N[C@@H]1CCNC[C@H]1O | -5.906
85 | CC(C)[C@H]1CN(C2Cc3ccccc3C2)C[C@@H]1NS(C)(=O)=O | 7.531
86 | COCCN(C)C(=O)Nc1ccc2c(ccn2CC(=O)N(C)C)c1 | 5.654
87 | COC(C)(C)CNC(=O)N(C)Cc1nc(-c2ccccc2)c[nH]1 | -6.978
88 | Cc1nn(C)c(C)c1CCC(=O)Nc1nnc(C2CC2)s1 | 27.73

Row | Compound | Percent Effect [%]
89 | CCOC(=O)Cn1cnc2nc3n(c2c1=O)CCC3 | -20.3
90 | O=C(O)C(F)(F)F.O=C(O)C(F)(F)F.O=C1CCC2(CCN(Cc3ccc(F)cc3)CC2)N1CCN1CCCC1 | 100.3
91 | COc1cc(F)ccc1N(C)Cc1ccccn1 | 9.437
92 | OC(CN1CCC(c2ccn[nH]2)CC1)c1cc(F)ccc1F (stereo not drawn) | 116
93 | Cc1ccccc1CCCN(C)S(C)(=O)=O | 5.397
94 | COc1ccc(CCN2CCCC(CN(C)Cc3ccc(C)o3)C2)cc1 (stereo not drawn) | -2.586
95 | Cc1nonc1-c1nc(C(C)C)nn1-c1ccc2c(c1)OCO2 | -15.14
96 | O=C(Cc1cccnc1)NC1CCCN(CCCc2ccccc2)C1 (stereo not drawn) | 124.1
97 | CCn1cnnc1C1CCN(C(=O)c2cccc3c2ccn3C)CC1 | 4.279
98 | CCCN1CCCn2nc(CNC(=O)C3CCOC3)cc2C1 (stereo not drawn) | -8.283
99 | O=C(c1ccsc1)N1C[C@H](N2CCOCC2)[C@@H]2OCCC[C@@H]21 | 0.7214
100 | CCn1c(C2CCN(C(=O)CCc3cc(Cl)no3)CC2)nn(C)c1=O | 91.1
101 | COc1cccc(-c2cc(C3CCCNC3)ccn2)c1 (stereo not drawn) | 179.8
102 | Cc1noc(C)c1NC(=O)CCn1cc(Br)ccc1=O | 5.297
103 | CCn1nnnc1-c1cccc(NC(=O)CCn2cc(C)cn2)c1 | 2.601
104 | Cc1cc(C)n(C2CCCN(C(=O)c3cccc4[nH]ncc34)C2)n1 (stereo not drawn) | 4.56
105 | O=C([C@H]1CCS(=O)(=O)[C@@H]2CN(Cc3ccc(F)cc3)C[C@H]12)N1CCCC1 | -0.8548
106 | COCC(C)(CCO)NC(=O)Nc1c(F)cccc1Br (stereo not drawn) | 1.184
107 | Cc1cccc2[nH]c(C3CCN(C(=O)c4cnc[nH]c4=O)CC3)nc12 | -11.79
108 | O=C(COCC1CCCO1)N(Cc1cccnc1)c1ccc(F)cc1 (stereo not drawn) | 100.3

Source: ChEMBL document CHEMBL3988442, “University of Dundee, Small-Polar-MMV Screening Library” (2021)
